Source: PubChem BioAssay (NCI)
This is part of a sample that, as a whole, favours compounds with a hit. Of some 79,000 tested, about 15% had one in any assay. The source made the active and inactive calls. Rule as the data show it: active = growth inhibition above about 70%; inactive = the rest. Where a SMILES comes first, the peptide text is derived from it. The star is where a group is joined. Cbz = O=C(OCc1ccccc1)*; OBn = c1ccc(CO*)cc1

How the values were obtained:
[1] = NCI Yeast Anticancer Drug Screen. Data for the rad50 strain (AID 155);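 also: 0% = growth of vehicle-only cultures of the same strain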; conditions: S. cerevisiae rad50 strain growth inhibition; at 50.0 µM; hits give high values
Summary of the method: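 A DNA repair-deficient yeast mutant serves as the test organism; compound-induced growth inhibition is calculated against vehicle-treated cells.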

[2] = NCI Yeast Anticancer Drug Screen. Data for the mec2-1 strain (AID 157); conditions: S. cerevisiae mec2-1 strain, at 50.0 µM, hits give high values
Summary of the method: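 Growth inhibition is read against vehicle-treated controls after compound exposure of the mec2-1 yeast strain, which is defective in DNA damage repair or cell cycle control.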

[3] = NCI Yeast Anticancer Drug Screen. Data for the sgs1 mgt1 strain (AID 161);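 also: 0% = growth of cultures given vehicle only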; conditions: S. cerevisiae sgs1 mgt1 strain, at 50.0 µM, hits give high values
Summary of the method: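 Yeast cells carrying a defined DNA-repair defect were exposed to test compounds. Growth inhibition was measured relative to vehicle-treated controls.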

[4] = NCI Yeast Anticancer Drug Screen. Data for the cln2 rad14 strain (AID 165);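 also: 0% = growth equal to vehicle treated cultures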; conditions: S. cerevisiae cln2 rad14 strain, at 50.0 µM, hits give high values
Summary of the method: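 Growth inhibition, relative to vehicle-treated controls, is the read-out. The test organism is a yeast strain with defined genetic alterations, cln2 rad14.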

[5] = NCI Yeast Anticancer Drug Screen. Data for the bub3 strain (AID 167); conditions: S. cerevisiae bub3 mutant strain, at 50.0 µM, hits give high values
Summary of the method: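 Inhibition values come from growth of compound-treated mutant yeast normalised to vehicle-treated controls.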

[6] = NCI Yeast Anticancer Drug Screen. Data for the mlh1 rad18 strain (AID 175); conditions: S. cerevisiae mlh1 rad18 strain growth inhibition; at 50.0 µM; hits give high values
Summary of the method: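 Cells of a genetically altered yeast strain, deficient in DNA damage repair, were treated with compound. Their growth was then compared with that of vehicle-treated cultures to give inhibition.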

Row | Compound | growth inhibition [1] | growth inhibition [2] | growth inhibition [3] | growth inhibition [4] | growth inhibition [5] | growth inhibition [6]
1 | O=C(NC(CO)C(=O)N1CCCC1C(=O)OCc1ccccc1)OCc1ccccc1 (stereo not drawn) (Cbz-Ser-Pro-OBn; configuration not given here) | 8.55% (inactive) | 7% (inactive) | 7.05% (inactive) | 23.9% (inactive) | 4.45% (inactive) | 7.6% (inactive)
2 | CCOC(=O)N1OC2C=CC1CC2 (configuration not stated) | -7.45% (inactive) | -9.45% (inactive) | -12.1% (inactive) | 11.8% (inactive) | 3.45% (inactive) | 15.1% (inactive)
3 | Cc1cccc(C2ON=C(c3ccccc3)N2C23CC4CC(CC(C4)C2)C3)c1 (configuration not stated) | -20.8% (inactive) | -0.35% (inactive) | -22.1% (inactive) | -2.45% (inactive) | 0.75% (inactive) | -33.5% (inactive)
4 | Nc1nc(=O)n(C2CCC(CO)O2)cc1F (configuration not stated) | 34.7% (inactive) | 18.1% (inactive) | 16.2% (inactive) | -2.65% (inactive) | 10.5% (inactive) | 5.05% (inactive)
5 | C1CCN(CCC2CCCCN2)CC1 (configuration not stated) | -23.4% (inactive) | -32.4% (inactive) | -41.6% (inactive) | -33.2% (inactive) | -37.8% (inactive) | -28% (inactive)
6 | CCCCCCCCCCCl | 13.2% (inactive) | 5.85% (inactive) | 28.5% (inactive) | 21.8% (inactive) | 17.6% (inactive) | 25% (inactive)
7 | C/C(=N\N(C)S(=O)(=O)c1ccc(C)cc1)c1ccccc1 | 10.1% (inactive) | -6.9% (inactive) | -5.5% (inactive) | -30.1% (inactive) | -10.1% (inactive) | 0.65% (inactive)
8 | O=C1C=C(C2OC(CI)C(O)C2O)C(=O)N1 (configuration not stated) | -0.45% (inactive) | 23.1% (inactive) | 11.5% (inactive) | -14.4% (inactive) | 23.2% (inactive) | -2.05% (inactive)
9 | CC(/C=N\Nc1ccc([N+](=O)[O-])cc1)=N/N=C(N)N | 8.35% (inactive) | -2.9% (inactive) | 9.55% (inactive) | -10.9% (inactive) | 3.1% (inactive) | 18.7% (inactive)
10 | CC1=C/C(=N\NC(=O)c2ccc[n+](C)c2)CC(C)(C)C1 | 18.7% (inactive) | 2.2% (inactive) | 6% (inactive) | 18.4% (inactive) | -5.4% (inactive) | 12.2% (inactive)
11 | CCCCSc1ncnc2nc(C)[nH]c12 | -9.85% (inactive) | -20.6% (inactive) | -7.7% (inactive) | -25.6% (inactive) | -14% (inactive) | -12.7% (inactive)
12 | NC(=O)c1n[nH]c(C2OC(CO)C(O)C2O)n1 (configuration not stated) | -1.5% (inactive) | -6.8% (inactive) | 0.9% (inactive) | -15.7% (inactive) | 5.75% (inactive) | -7.5% (inactive)
13 | COc1ccc(C2(CN(C)C)COc3cc(OC)c(OC)cc3C2=O)cc1OC (configuration not stated) | 27% (inactive) | 2.8% (inactive) | -7% (inactive) | 27.6% (inactive) | -2.1% (inactive) | 13.3% (inactive)
14 | Cc1cc(=O)c(CO)n[nH]1 | 8.75% (inactive) | 15.2% (inactive) | 3.7% (inactive) | 6.8% (inactive) | 3.45% (inactive) | 19.5% (inactive)
15 | CC(=O)CC(=NCC(O)CN=C(CC(C)=O)c1ccccc1)c1ccccc1.[Cu] (configuration not stated) | 10.4% (inactive) | 8.55% (inactive) | 5.9% (inactive) | -18.7% (inactive) | -11.3% (inactive) | 25.4% (inactive)
16 | CC(CO)NCc1ccccc1 (configuration not stated) | -18.2% (inactive) | -14.9% (inactive) | -1.95% (inactive) | 3.95% (inactive) | -29.6% (inactive) | 3.95% (inactive)
17 | C=C(Cl)CSC(C)(C)C | -9.4% (inactive) | 5.8% (inactive) | -6.7% (inactive) | -19.6% (inactive) | -18.2% (inactive) | -8.5% (inactive)
18 | C/C(=N/NC(N)=O)C1=CCCCC1 | -7% (inactive) | 7.3% (inactive) | 6.35% (inactive) | 4.1% (inactive) | 0.7% (inactive) | 7.4% (inactive)
19 | CCOC(=O)C1(C(=O)OCC)CCCCC1=O | 13.2% (inactive) | -15.2% (inactive) | -22.9% (inactive) | 11.2% (inactive) | -46.6% (inactive) | -1.1% (inactive)

Row | Compound | growth inhibition [1] | growth inhibition [2] | growth inhibition [3] | growth inhibition [4] | growth inhibition [5] | growth inhibition [6]
20 | Cc1ccc(N=C=C(c2ccc(Cl)cc2)c2ccc(Cl)cc2)cc1 | 73.2% (active) | 64.4% (inactive) | 70.8% (active) | 60.2% (inactive) | 59.6% (inactive) | 77.2% (active)
21 | CCOC(=O)N1C=Cc2ccccc2C1C(=N)N (configuration not stated) | -20.2% (inactive) | -12.3% (inactive) | -11% (inactive) | -7.7% (inactive) | -6.3% (inactive) | -13.6% (inactive)
22 | CC(=O)Oc1c(C)cc(C(=O)CO)cc1C | 34.7% (inactive) | 15.4% (inactive) | 27.7% (inactive) | 6.75% (inactive) | 14.4% (inactive) | 31.8% (inactive)
23 | c1csc(C2=NCCC2)c1 | 0.35% (inactive) | -6.65% (inactive) | 6.35% (inactive) | 36.5% (inactive) | 31.6% (inactive) | 3.3% (inactive)
24 | CCOC(=O)CC[C@@H](NC(=O)c1ccc(NCc2ccc3nc(OC)c(OC)nc3c2)cc1)C(=O)OCC | 2.7% (inactive) | -10.2% (inactive) | -4.15% (inactive) | -9.55% (inactive) | 15.8% (inactive) | -13.4% (inactive)
25 | C(=C/c1ccccc1)/CN1CCCCC1 | 29.4% (inactive) | 19.4% (inactive) | 36% (inactive) | 11.4% (inactive) | 37.2% (inactive) | 29.4% (inactive)
26 | COc1ccc(OC)c(NC(=O)CCCC(=O)C(C#N)c2c(Cl)cccc2Cl)c1 (configuration not stated) | 8.6% (inactive) | 5.5% (inactive) | -5.7% (inactive) | -8.05% (inactive) | 9.2% (inactive) | -3.5% (inactive)
27 | OC(CCN1CCC2CCC(C2)C1)(c1ccccc1)c1ccc(Cl)cc1 (configuration not stated) | -4.55% (inactive) | -16.1% (inactive) | 14% (inactive) | -26.5% (inactive) | 4.4% (inactive) | -17.2% (inactive)
28 | O=c1c2c(-c3ccccc3)onc2n(-c2ccccc2)c(=O)n1-c1ccccc1 | -20.4% (inactive) | 4.5% (inactive) | 13.2% (inactive) | -10.6% (inactive) | -4.2% (inactive) | 36.5% (inactive)
29 | COC1(NS(=O)(=O)c2ccc(C)cc2)CC1 | -43.8% (inactive) | -25.2% (inactive) | -12.1% (inactive) | -39.1% (inactive) | 10.4% (inactive) | -3.85% (inactive)
30 | Cc1cccc(-c2cc(=O)c3cccnc3[nH]2)c1 | 2.05% (inactive) | -1.45% (inactive) | 9.35% (inactive) | 4.05% (inactive) | -13% (inactive) | 1.25% (inactive)
31 | Cc1nn(CO)c(C)c1Br | 9.8% (inactive) | -18.4% (inactive) | 5.9% (inactive) | 21.8% (inactive) | -2.6% (inactive) | 11.7% (inactive)
32 | COc1ccccc1NC(=S)N/N=C/c1cccc(C)n1 | 9.45% (inactive) | -9.9% (inactive) | 20.1% (inactive) | -3.7% (inactive) | 5.5% (inactive) | 40% (inactive)
33 | COc1cc(C2c3cc4c(cc3OC(C)(OC)C2C(C)=O)OCO4)cc(OC)c1O (configuration not stated) | 4.05% (inactive) | -6.25% (inactive) | -24.6% (inactive) | -2.9% (inactive) | -1.2% (inactive) | -0.35% (inactive)
34 | O=C(N/C(=C\c1ccccc1Cl)c1nc2ccccc2[nH]1)c1ccccc1 | -20.5% (inactive) | -15.1% (inactive) | -23% (inactive) | 10.2% (inactive) | 38.9% (inactive) | 10% (inactive)
35 | COc1cc(OC)c(C2c3cc4c(cc3OC(N3CCCC3)C2C)OCO4)c(OC)c1 (configuration not stated) | 17.1% (inactive) | -11.8% (inactive) | 2.45% (inactive) | 18% (inactive) | -5.1% (inactive) | -1.4% (inactive)
36 | O=C1C2=C(c3ccccc31)C(c1ccc(Cl)cc1)NC(=S)N2 (configuration not stated) | 52.6% (inactive) | 26.5% (inactive) | 57.8% (inactive) | 35.2% (inactive) | 44.4% (inactive) | 60.1% (inactive)
37 | NC(=S)c1ccc[n+]([O-])c1 | 15.6% (inactive) | 10.1% (inactive) | 20.2% (inactive) | -13.7% (inactive) | 6.9% (inactive) | 6.85% (inactive)
